{"source": "PubChem BioAssay (NCI)", "note": "About 83,000 compounds went through this panel and 20% of them were active in at least one assay; those are over-represented in the sample as a whole.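 Plates (96-well) were seeded with cells, treated with compound at one concentration, and incubated for 48 hours before percent growth was determined.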 Unmarked numbers belong to inactive results. Activity calls are given as the source filed them.", "data": [{"test_system": "NCI-H322M lung", "assay": "NCI-60 one-dose screen, 48 h (100 = growth as untreated, 0 = no growth, -100 = all killed)", "details": "10 µM unless noted", "description": "Growth inhibition of the NCI-H322M human Non-Small Cell Lung tumor cell line is measured as a screen for anti-cancer activity. Cells are grown in 96 well plates and exposed to the test compound for 48 hours. Compounds are tested at a single concentration, which is 10^-5 M for most compounds. The reported endpoint is percent growth (GI% or GIPRCNT), where numbers from 0 - 100% represent growth inhibition, and numbers from -100% - 0 represent cell death. For example, a value of 40 represents 60% growth inhibition. A value of 0 means no net growth occurred over the course of the experiment. A value of -40 indicates 40% of cells at the beginning of the experiment died by the end of the experiment. A value of -100 means all cells are dead at the end of the experiment.\nNCI-60 Human Tumor Cell Lines Screen was performed using the standard one-dose NCI protocol, which is described in more detail at https://dtp.cancer.gov/discovery_development/nci-60/default.htm.\nCompounds with GIPRCNT values below 10 were considered active. Activity score was based on GIPRCNT using the following formula: […]\nScore is 0 for GIPRCNT values of 100 or above, 50 for GIPRCNT values of 0, and 100 for GIPRCNT values of -100.", "values": [{"smiles": "O=C(O)c1cn(C2CC2)c2cc(N3CCN(C(=O)CSc4nnc(-c5ccc(Cl)cc5)n4-c4ccccc4)CC3)c(F)cc2c1=O", "growth": "110%"}, {"smiles": "COc1ccc(NC(=O)c2ccc(Nc3ncnc4[nH]c(C)c(C)c34)cc2)cc1", "growth": "101%"}, {"smiles": "O=C1NCc2ccc3c(-c4cccc(Cl)c4)c[nH]c3c21", "growth": "47.6%"}, {"smiles": "C#C[C@@]1(O)[C@@H](CO)O[C@@H](n2cnc3c(-c4ccccc4)ncnc32)[C@@H]1O", "growth": "104%"}, {"smiles": "Cc1nc2sc(C(=O)Nc3cccc(Cl)c3C)c(N)c2cc1C(C)O", "note": "(stereo not given)", "growth": "55.6%"}, {"smiles": "O=Cc1[nH]c(Sc2ccccc2)c2ccccc12", "growth": "91.7%"}, {"smiles": "Nc1ccccc1NC(=O)c1ccc(CSc2nc(N3CCOCC3)c3cccn3n2)cc1", "growth": "22%"}, {"smiles": "OCCNc1nc(NCCO)nc(Nc2ccc(C3=NN(c4cc(Cl)cc(Cl)c4)C(c4ccc(C(F)(F)F)cc4)C3)cc2)n1", "note": "(stereo not given)", "growth": "49.1%"}, {"smiles": "C#CCN1C(=O)c2ccccc2N(CC#C)C12CCN(Cc1cn(CC(=O)Nc3ccccc3C(N)=O)nn1)CC2", "growth": "85%"}, {"smiles": "C=C(C)[C@@H]1CC[C@]2(C(=O)N3CCN(C)CC3)CC[C@]3(C)[C@H](CC[C@@H]4[C@@]5(C)C/C(=C/c6ccco6)C(=O)C(C)(C)[C@@H]5CC[C@]43C)[C@@H]12", "growth": "79.9%"}, {"smiles": "COc1ccc2oc(=O)cc(-c3nc4ccc(N)cc4[nH]3)c2c1", "growth": "86.2%"}, {"smiles": "O=C(O)c1cn(C2CC2)c2cc(N3CCN(Cc4nnc(Nc5ccccc5)o4)CC3)c(F)cc2c1=O", "growth": "93.5%"}, {"smiles": "c1ccc(-c2n(Cc3ccc4ccccc4n3)cc[n+]2Cc2ccc3ccccc3n2)cc1", "growth": "85.9%"}, {"smiles": "Nn1c(SCC(=O)Nc2ccc(Cl)cc2)nnc1-c1cc(F)c(Cl)cc1Cl", "growth": "80.2%"}, {"smiles": "COc1cc2nc3c(=O)n(-c4ccc(C#N)cc4)cnn3c(=O)c2cc1OC", "growth": "93.3%"}, {"smiles": "COc1ccc(/C=C/C(=O)C(CC2CCC2)C(=O)/C=C/c2ccc(OC)c(OC)c2)cc1OC", "growth": "10.6%"}, {"smiles": "O=C(CCl)N1CCCc2ccccc21", "growth": "94%"}, {"smiles": "Fc1ccc(N/N=C/c2ccc(-n3cccn3)cc2)cc1", "growth": "99.9%"}, {"smiles": "O=C(/C(=C/c1ccc([N+](=O)[O-])cc1)SCc1ccc(F)cc1)c1ccc(Cl)cc1", "growth": "98.1%"}, {"smiles": "CCOC(=O)c1sc(/N=C2\\NC(=O)/C(=C/c3ccc(N4CCN(C)CC4)cc3)S2)nc1C", "growth": "97.6%"}, {"smiles": "COc1cc(/C=C/C(=O)/C=C/c2cc3ccc(Cl)cc3[nH]c2=O)ccc1O", "growth": "92.2%"}, {"smiles": "COc1cc([C@H](C)c2ccc3ccccc3c2)cc(OC)c1OC", "growth": "55.9%"}, {"smiles": "O=C(O)COc1ccc2c(=O)c3sc4c(=O)c5ccccc5c(=O)c4c3c(=O)c2c1", "growth": "-96.5% (active)"}, {"smiles": "CCOC(=O)c1c(-c2ccc(O)cc2)c(C#N)c2c(C#N)c(N)nn2c1N", "growth": "95.1%"}, {"smiles": "C=C(C)[C@@H]1CC[C@]2(C(=O)OCCOCCOCC[P+](c3ccccc3)(c3ccccc3)c3ccccc3)CC[C@]3(C)[C@H](CC[C@@H]4[C@@]5(C)CC[C@H](OC(=O)C(Cl)Cl)C(C)(C)[C@@H]5CC[C@]43C)[C@@H]12", "growth": "21%"}, {"smiles": "O=C(Nc1ccc2ncnc(Nc3ccc(F)c(Cl)c3)c2c1)c1ccccc1", "growth": "27.2%"}, {"smiles": "O=C(O)c1cc(N=Nc2ccc(-c3ccc(N=Nc4c(S(=O)(=O)O)cc5ccc(Nc6ccccc6)cc5c4O)cc3)cc2)ccc1O", "growth": "94.5%"}, {"smiles": "C[C@H]1[C@H](C)CC[C@]2(C(=O)OCCOCCOCC[P+](c3ccccc3)(c3ccccc3)c3ccccc3)CC[C@]3(C)C(=CC[C@@H]4[C@@]5(C)CC[C@H](OC(=O)C(Cl)Cl)C(C)(C)[C@@H]5CC[C@]43C)[C@H]12", "growth": "27.8%"}, {"smiles": "C=C1C(=O)O[C@H]2[C@H]1CC/C(COC(=O)CCCCC(=O)OC/C1=C/CC[C@@]3(C)O[C@H]3[C@H]3OC(=O)C(=C)[C@@H]3CC1)=C\\CC[C@@]1(C)O[C@@H]21", "growth": "105%"}, {"smiles": "CCCCc1n(Cc2ccc3ccccc3c2)c2ccccc2[n+]1Cc1ccc2ccccc2c1", "growth": "-82.3% (active)"}, {"smiles": "CCN(CC)CC#CCOC(=O)[C@]1(C)CCC[C@]2(C)[C@H]3C[C@H]4C(C(C)C)=C[C@]3(CC[C@H]21)[C@@H]1C(=O)CCC(=O)[C@@H]14", "growth": "87.7%"}, {"smiles": "CCOCc1cc(C(C)(C)C)ccc1O", "growth": "106%"}, {"smiles": "COC(=O)/C=C/c1cc(OC)c2c(c1)[C@@H](C(=O)OC)[C@H](c1ccc(OC)c(OC)c1)O2", "growth": "98.3%"}, {"smiles": "CCOC(=O)c1c(C)nc2c(c1N)/C(=C/c1ccc[nH]1)C(=O)N2Cc1ccc(C(F)(F)F)cc1", "growth": "74.4%"}, {"smiles": "O=C(O)c1ccc(-n2cc(/C=N/Nc3ccc(Cl)cc3Cl)c(-c3ccccc3)n2)cc1", "growth": "103%"}, {"smiles": "C=CCn1c(SCC(=O)Nc2ccc(C(=O)/C=C/c3cc(OC)c(OC)c(OC)c3)cc2)nnc1-c1ccccc1", "growth": "104%"}, {"smiles": "[2H]c1nc(Nc2ncc3cc(C(=O)N(C)C)n(C4CCCC4)c3n2)c([2H])c([2H])c1N1C([2H])([2H])C([2H])([2H])NC([2H])([2H])C1([2H])[2H]", "growth": "71.5%"}, {"smiles": "CCc1ccc(OCc2ccccc2C(=O)Nc2ccc3nc(C)cc(N)c3c2)cc1", "growth": "-92.9% (active)"}, {"smiles": "O=C1CS/C(=N/c2nnc(-c3ccc(O)cc3)s2)N1", "growth": "110%"}, {"smiles": "CN1CCN(/C=C2\\CC(C(=O)NCc3ccc(Cl)cc3Cl)NC2=O)CC1", "note": "(stereo not given)", "growth": "104%"}]}]}
